For 40 compounds, outcome and activity change, negative = cytotoxicity results are on record in PubChem BioAssay (Tox21).

Each structure is given as a SMILES string. Inconclusive results are not listed. Unmarked numbers belong to inactive results. Calls of active or inactive are those of the source. The call rests on the fitted dose curve; in most records, active means well fitted cell-killing curve with a large enough effect in the repeat runs; inconclusive means weak or mixed curves; inactive means no such curve, though single readings can be large or run the other way. Positions of bridges follow the written chain, without caps; N, C: chain ends. Non-standard residues stand in square brackets, D forms with d. Residues, ends and D or L forms follow the SMILES beside them. hArg = N=C(N)NCCCC[C@H](N)C(=O)O; Mpa = O=C(O)CCS
On the % scale 0 is the no-effect control and ±100 the full control effect.

The test is described as follows: qHTS assay to identify small molecule agonists of the peroxisome proliferator-activated receptor delta (PPARd) signaling pathway - cell viability counter screen (AID 743211). Further: nearly all actives have a fitted effect of over 55% in size. The following applies: PPARd-bla HEK293H viability, CellTiter-Glo luminescence, 17 h; series mostly up to 62.6 µM. An excerpt:
U.S. Tox21 Program National Center for Advancing Translational Sciences [NCATS] NIH Chemical Genomics Center [NCGC] U.S. Environmental Protection Agency [EPA] National Institutes of Environmental Health Sciences [NIEHS] National Toxicology Program [NTP] U.S. Food and Drug Administration [FDA] Tox21 Assay Overview: The peroxisome proliferator-activated receptors (PPARs) are lipid-activated transcription factors of the nuclear receptor superfamily with three distinct subtypes namely PPAR alpha, PPAR delta (PPARd) and PPAR gamma. All these subtypes heterodimerizes with Retinoid X receptor (RXR) and have different physiological functions. […] To identify the compounds that activate PPAR-delta signaling, GeneBLAzer PPAR delta UAS-bla HEK293H cell line (Invitrogen, Carlsbad, CA, USA) containing a beta-lactamase reporter gene under the control of an Upstream Activator Sequence (UAS) was used to screen the Tox21 compound library. The cytotoxicity of the Tox21 compound library against the PPARd-bla cell line was tested in parallel by measuring the cell viability using CellTiter-Glo assay (Promega, Madison, WI) in the same wells.
Tox21 Assay Protocol Summary: PPARd-bla cells were dispensed at 3000 cells/6uL/well in 1536-well black wall/clear bottom plates using a Multidrop Combi (Thermo Fisher Scientific, Waltham, MA) dispenser. After the assay plates were incubated at 37 C and 5% CO2 for 5 h, 23 nL of compounds dissolved in DMSO, positive controls or DMSO only was transferred to the assay plate by a Pintool station (Kalypsys, San Diego, CA). The assay plates were incubated at 37C for 17 h. After 1 uL of LiveBLAzerTM B/G FRET substrate was added using a Bioraptr Flying Reagent Dispenser (FRD) workstation (Beckman Coulter, Indianapolis, IN, USA), the plates were incubated at room temperature for 2 h, and fluorescence intensity was measured by an Envision plate reader (PerkinElmer, Shelton, CT). For cell viability readout that measures cytotoxicity, 3 ul/well of CellTiter-Glo reagent was added into the assay plates using a Bioraptr FRD. After 30 min incubation at room temperature, the luminescence intensity in the plates was measured using a ViewLux plate reader (PerkinElmer).
On the technique in general: Quantitative high-throughput screening tests each substance at several concentrations.
On to `CC(=O)Nc1ccc(OC(=O)c2ccccc2OC(C)=O)cc1`, for which the outcome was inactive.

Take `CC(=O)OCC(=O)Nc1cc(C#N)cc(NC(=O)COC(C)=O)c1Cl`: the outcome was inactive.

For `CC1=C(C(=O)O)N2C(=O)[C@@H](NC(=O)[C@H](N)C3=CCC=CC3)[C@H]2SC1`, the compound was called inactive.

`CCO`: the call was inactive.

For the compound `COc1ccc(CCO)cc1`, the compound was called inactive.

In the case of `C=CCCCC`, the call was inactive.

As to `CC1=C(O)C(=O)C(C)O1` (stereo not given), the outcome was inactive.

Turning to `NC(=O)[C@@H]1CSSCCC(=O)N[C@@H](CCCCN=C(N)N)C(=O)NCC(=O)N[C@@H](CC(=O)O)C(=O)N[C@@H](Cc2c[nH]c3ccccc23)C(=O)N2CCC[C@H]2C(=O)N1` ([Mpa][hArg]GDWPC-NH2; disulfide 1-7), the compound was classed as inactive.

Take `C=C(C)C1CC=C(C)C(=O)C1` (stereo not given): the outcome was inactive.

As to `CCOc1cccc(N)c1`, the compound was classed as inactive.

Consider `CC(=O)O[C@@H]1CC2CCC1(C)C2(C)C` (stereo not given in full), for which the compound was classed as inactive.

On to `O=C1CCCCO1`, for which the outcome was inactive.

With `COS(=O)(=O)O`, the outcome was inactive.

As for `CCCSSCCC`, the result was inactive.

Take `OCC1CCC(CO)CC1` (stereo not given): the compound was classed as inactive.

For `CC/C(C)=N\O[Si](C)(O/N=C(\C)CC)O/N=C(\C)CC`, the compound was called inactive.

Consider `Cc1cc(C)c(C(=O)O)c(C)c1`, for which the compound was classed as inactive.

Turning to `O=S(=O)(O)c1ccc2c(N=Nc3ccc(S(=O)(=O)O)c4ccccc34)c(O)c(S(=O)(=O)O)cc2c1`, the activity change, negative = cytotoxicity is 3.44% [at 5.95 µM].

With `O=[N+]([O-])c1c(Cl)cc(Cl)cc1Cl`, the compound was called inactive.

`OCC(O)CN1CCN(c2ccccc2)CC1` (stereo not given): the result was inactive.

As for `O=C(CCCCC(=O)Nc1c(I)cc(I)c(C(=O)O)c1I)Nc1c(I)cc(I)c(C(=O)O)c1I`, the compound was classed as inactive.

For `O=C=NCC1CCCC(CN=C=O)C1` (stereo not given), the result was inactive.

For the compound `O=C(O)CSCC(=O)NC1CCSC1=O` (stereo not given), the compound was called inactive.

Turning to `Cc1c(C(=O)c2c[nH]n(C)c2=O)ccc(S(C)(=O)=O)c1C1=NOCC1`, the call was inactive.

For `CC(O)COC(C)(C)C` (stereo not given), the compound was classed as inactive.

As for `c1ccc(-c2nn[nH]n2)cc1`, the compound was classed as inactive.

Take `CC(C)NCC(O)c1ccc2ccccc2c1` (stereo not given): the compound was classed as inactive.

In the case of `CCCCCCCCCCOC(C)=O`, the outcome was inactive.

For `CCC(C)C(=O)OCCc1ccccc1` (stereo not given), the call was inactive.

`C=CCSSCCC`: the outcome was inactive.

Take `C#CCN[C@@H]1CCc2ccccc21`: the compound was classed as inactive.

For the compound `CC(=O)CC(=O)OC(C)(C)C`, the outcome was inactive.

`CO/N=C(/C(=O)N[C@@H]1C(=O)N2C(C(=O)[O-])=C(C[n+]3ccn4ncccc43)CS[C@H]12)c1nsc(N)n1`: the compound was classed as inactive.

Turning to `Cn1nnc2c(C(N)=O)ncn2c1=O`, the outcome was inactive.

Regarding `Cc1ccc(N)cc1S(=O)(=O)O`, the compound was called inactive.

Consider `C=CC(=O)CCCCC`, for which the call was inactive.

Regarding `O=C(CN1CCNCC1)NC1CCCCC1`, the compound was classed as inactive.

For the compound `C=CC/C=C/C`, the compound was called inactive.

On to `N#Cc1cscn1`, for which the compound was classed as inactive.

For the compound `COCCc1ccccn1`, the call was inactive.
